High-throughput results (PubChem)
Rows were chosen to be rich in hits. Some 4.8% of all compounds tested hit in one or more screens of this group.
APP 5'UTR act – activators of APP 5'UTR luciferase reporter, primary screen, SH-SY5Y cells; SH-SY5Y APP 5'UTR luciferase reporter, luminescence; zero percent = DMSO vehicle wells; activation, % at 2 µM; 190,000 tested, 1% active;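 active = activation above a set limit, based on mean plus 3 SD of controls, cut at about 140% in these data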
APP transl inh – inhibitors of APP translation via 5'UTR reporter, primary screen, APP 5'UTR luciferase, SH-SY5Y cells. 190,000 tested, 0.82% active. SH-SY5Y APP 5'UTR-luciferase reporter, luminescence. inhibition, % at 2 µM;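 active = inhibition above a set limit, derived from the sample mean plus 3 SD, cut at about 45% in these data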
NF-kB neuron act – activators of NF-kB expression in neurons, primary screen, cell-based, HTS; human neuronal cells, NF-kB reporter expression; active compounds read high; fold change at 12.5 µM; 190,000 tested, 1.6% active; in the data active = fold change above about 3.3
Hsp70 activator – Hsp70 transcriptional activators, primary screen, cell-based, HeLa, Hsp70 promoter luciferase, luminescence, 10 µM. HeLa Hsp70 promoter luciferase reporter; scaled: vehicle 0, proteasome-inhibitor control 100%. activation, % at 10 µM. 200,000 tested, 0.04% active;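 active = activation above the mean across all tested compounds plus 3 SD, cutoff set per campaign, cut at about 5.5% in these data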;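 note: 100% = MG132 at 30 µM as the positive control and 0% = DMSO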
STAT1 act – STAT1 signaling activators, primary screen, cell-based, HTS, luciferase reporter | activation (% of control), % at 5.5 µM | 200,000 tested, 2.6% active | AID 932, 2007 | NIH 3T3 STAT1-luciferase reporter, IFN-gamma, luminescence; 100% = IFN-gamma alone, no compound;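 active = activation above the screen-wide mean activation plus 3 SD, cut at about 130% in these data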;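 note: raw ratio to IFN-gamma control signal so 100% means no change and 0% no light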
Wee1 degr inh – Wee1 degradation inhibitors, primary screen, cell-based, HeLa, Wee1K328M-luciferase, luminescence. HeLa Luc-Wee1K328M stability; 100% = proteasome inhibitor MG132 effect. reporter increase, % at 5 µM. 220,000 tested, 1.2% active;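 active = activation above the mean of all tested compounds plus 3 SD, set per screening run, cut at about 8.8% in these data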;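 note: cells exposed to compound for 20 h before luminescence read; 0% = DMSO alone and 100% = MG132 at 30 µM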
Target sequence (P30291 whole entry K328M): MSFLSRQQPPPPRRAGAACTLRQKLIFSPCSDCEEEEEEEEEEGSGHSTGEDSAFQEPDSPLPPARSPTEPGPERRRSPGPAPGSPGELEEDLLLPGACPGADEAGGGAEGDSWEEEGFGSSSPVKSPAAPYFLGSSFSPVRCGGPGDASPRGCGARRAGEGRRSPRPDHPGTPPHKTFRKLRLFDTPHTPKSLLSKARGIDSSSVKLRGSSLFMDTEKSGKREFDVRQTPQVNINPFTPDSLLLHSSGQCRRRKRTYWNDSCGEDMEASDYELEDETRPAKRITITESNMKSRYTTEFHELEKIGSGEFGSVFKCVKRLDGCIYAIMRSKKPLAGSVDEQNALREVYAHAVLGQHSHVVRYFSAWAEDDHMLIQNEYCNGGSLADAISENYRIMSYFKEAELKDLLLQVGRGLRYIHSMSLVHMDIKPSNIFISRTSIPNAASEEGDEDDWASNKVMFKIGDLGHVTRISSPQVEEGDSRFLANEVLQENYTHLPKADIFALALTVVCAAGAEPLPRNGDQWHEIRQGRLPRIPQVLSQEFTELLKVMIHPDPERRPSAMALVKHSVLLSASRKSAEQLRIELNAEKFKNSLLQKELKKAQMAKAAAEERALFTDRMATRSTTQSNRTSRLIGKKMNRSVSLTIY
STAT1 act conf – STAT1 signaling activators, confirmation, cell-based, HTS, luciferase reporter. activation (% of control), % at 5.7 µM. shares compounds with STAT1 act. NIH 3T3 STAT1-luciferase reporter, IFN-gamma potentiation, luminescence; 100% = IFN-gamma EC80 alone, no compound. 1,200 tested, 97% active;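 active = activation above a set limit carried over from the earlier primary STAT1 screen, cut at about 140% in these data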;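 note: simple ratio to median IFN-gamma plus DMSO wells so 0% means no light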
NFkB act – NF-kB reporter activators, TNF-alpha stimulated, counter-screen for STAT1 activator project, cell-based, HEK293T, luciferase luminescence. shares compounds with STAT1 act. 100% = TNF-alpha with vehicle only. activation (% of control), % at 5.7 µM. 1,200 tested, 43% active;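 active = activation above the mean of solvent-only control wells plus 3 SD, set per campaign, cut at about 130% in these data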;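 note: TNF-alpha given at a submaximal dose yielding about 80% of full reporter signal; values are well signal over median control so 100% means no change and 0% no light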
STAT3 act STAT1c – STAT3 reporter activation by STAT1 hits, confirmation, counter-screen for STAT1 activator project, U3A cells, luciferase, luminescence | shares compounds with STAT1 act | IL-6; cells lack STAT1; 100 = IL-6 alone, no compound effect | activation (% of control), % at 5.7 µM | 1,200 tested, 46% active | AID 1316, 2008;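 active = activation above the solvent-only control well mean plus 3 SD, set per plate batch, cut at about 110% in these data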;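 note: 0% = no luminescence and 100% = median IL-6 plus DMSO wells; higher means more STAT3 reporter activation so hits are non-selective activators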
Hsp70 act DR – Hsp70 transcriptional activators, dose response, cell-based, HeLa, Hsp70 promoter luciferase, luminescence, triplicate | shares compounds with Hsp70 activator | 70 tested, 10% active | HeLa hsp70.1pr-luc reporter | calls only at 99 µM;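 active = over 50% activation at some tested dose; inactive = under 50% activation at every tested dose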
Wee1 degr conf – Wee1 degradation inhibitors, confirmation, cell-based, HeLa, Wee1K328M-luciferase, luminescence, triplicate; shares compounds with Wee1 degr inh; HeLa Luc-Wee1K328M degradation; vehicle 0%, proteasome-blocked wells 100%; 1,100 tested, 4% active; activation, % at 5 µM; AID 1410, 2008; in the data active = activation above about 8.9%
* marks the source's active call; other numbers are inactive results; i = inactive; . = not tested or not shown.

SMILES	APP 5'UTR act	APP transl inh	NF-kB neuron act	Hsp70 activator	STAT1 act	Wee1 degr inh	others
COc1ccc(NC2=NCC(C)S2)cc1 (stereo unspecified)	0	0	1.3	0	104	2
CCCCC(=O)N/N=C/c1c(O)n(CCc2ccccc2)c(=O)[nH]c1=O	.	.	.	.	.	21*	Wee1 degr conf=2
N#CC1(c2ccccc2)CCN(C2CC(=O)N(c3cccc(F)c3)C2=O)CC1 (stereo unspecified)	-3	2	.	0	101	2
CCOc1ccc(-n2c(CC)nc3ccccc3c2=O)cc1	-22	22	0.99	0	100	2
Cc1ccc2cc(C=C(C#N)C#N)c(Cl)nc2c1	.	.	1.3	0	106	1
COC(=O)C1CN(C#N)N(c2ccc(Cl)cc2)C12c1ccccc1-c1ccccc12 (stereo unspecified)	-94	94*	0.22	6.6*	88	3	Hsp70 act DR=i
CN1C(=O)/C(=C/c2ccc(N3CCCCCC3)o2)C(=O)NC1=S	28	-28	2.4	1	166*	4	STAT1 act conf=213*;NFkB act=148*;STAT3 act STAT1c=126*
O=C(O)c1cn(Cc2ccccc2)nc1-c1ccccc1	-4	4	0.98	0	97	5
CNc1cc(Cl)c2nonc2c1[N+](=O)[O-]	-85	84*	0.91	18*	141*	2	Hsp70 act DR=i
Cc1cc([N+](=O)[O-])c(Cl)cc1NC(=O)C(C)C	-19	19	1.1	0	99	0
CCn1cc(CN2CCCC(C(=O)c3sccc3C)C2)cn1 (stereo unspecified)	-6	6	0.83	0	94	11*	Wee1 degr conf=1
CCc1ccc(-c2nn(Cc3ccccc3)cc2C=O)cc1	133	-133	4.1*	0	170*	-1	STAT1 act conf=158*;NFkB act=128;STAT3 act STAT1c=121*
COc1ccc(NC2=NC(C)(C)CS2)cc1	59	-59	1.8	0	108	16*	Wee1 degr conf=2
Cc1nc2ccccc2c(=O)n1-c1ccc(Br)cc1[N+](=O)[O-]	30	-30	1.1	0	100	-3
O=C(C1CCC(=O)N1C1CCCC1)N1CCC2(CC1)OCCO2 (stereo unspecified)	14	-14	1.1	0	101	-1
